A selection: hits, their analogues and other compounds. The true share with any hit is near 2.8%.
PME-1 primary: blocks human protein phosphatase methylesterase 1; Q9Y570; recombinant PME-1, FP-Rh probe fluorescence polarization; inhibition, % at 5.9 µM; hit rate 0.53% among 320,000; AID 2130;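 active = inhibition above the campaign mean of all compounds plus 3 SD, cut at about 26% in these data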;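 note: competitive labeling of PME-1 active site by serine hydrolase directed probe; 0% = PME-1 with DMSO and 100% = wells lacking PME-1 enzyme; inhibitors block probe labeling so polarization falls and inhibition rises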
PAFAH1B3 FP inh: PAFAH1B3 (human) inhibition; recombinant PAFAH1B3, FP-rhodamine probe, fluorescence polarization; inhibition, % at 3.39 µM; hit rate 0.28% among 340,000; AID 492972;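 active = inhibition above the screen-wide average of all tested compounds plus 3 SD, cut at about 25% in these data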;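 note: 0% = enzyme with DMSO only and 100% = wells lacking PAFAH1B3 protein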
Target sequence (Q15102 whole entry, looked up): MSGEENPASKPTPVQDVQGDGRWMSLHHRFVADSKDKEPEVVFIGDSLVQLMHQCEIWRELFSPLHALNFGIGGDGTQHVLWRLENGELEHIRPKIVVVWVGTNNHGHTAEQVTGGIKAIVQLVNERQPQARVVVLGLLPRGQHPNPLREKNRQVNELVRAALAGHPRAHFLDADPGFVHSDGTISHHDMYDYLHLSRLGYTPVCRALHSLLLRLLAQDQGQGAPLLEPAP
PAFAH2 inh: PAFAH2 (human) inhibition; recombinant PAFAH2, FP-rhodamine activity probe, fluorescence polarization; hit rate 0.99% among 340,000; inhibition, % at 3.39 µM; Q99487; AID 492956;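 active = inhibition above the mean over all tested compounds plus 3 SD, cut at about 30% in these data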;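 note: inhibitors block probe labeling of enzyme so polarization drops; 0% = enzyme with DMSO and 100% = wells lacking PAFAH2 protein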
pPAFAH inh: inhibitors of human plasma PAF acetylhydrolase (pPAFAH). Q13093. recombinant pPAFAH, FP-rhodamine probe fluorescence polarization. inhibition, % at 3.39 µM. hit rate 1.5% among 330,000. AID 463082;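 active = inhibition above the mean inhibition across the screen plus 3 SD, cut at about 25% in these data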;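 note: inhibitors block binding of the rhodamine activity-based probe so polarization drops; 0% = enzyme with DMSO and 100% = wells lacking pPAFAH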
PAFAH1B2 FP inh: PAFAH1B2 (human) inhibition; recombinant PAFAH1B2, FP-rhodamine activity probe, fluorescence polarization; hit rate 1.2% among 340,000; inhibition, % at 3.39 µM; AID 492953; P68402;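 active = inhibition above the mean of all tested compounds plus 3 SD, cut at about 24% in these data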;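 note: 0% = enzyme with DMSO and 100% = wells lacking PAFAH1B2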
Target sequence (P68402 whole entry, looked up): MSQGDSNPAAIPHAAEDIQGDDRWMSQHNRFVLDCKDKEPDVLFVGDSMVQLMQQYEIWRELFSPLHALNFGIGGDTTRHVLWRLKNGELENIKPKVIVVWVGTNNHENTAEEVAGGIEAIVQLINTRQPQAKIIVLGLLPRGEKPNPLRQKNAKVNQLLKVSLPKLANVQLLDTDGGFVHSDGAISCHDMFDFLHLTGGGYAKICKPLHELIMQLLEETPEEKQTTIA
Fam108B inh: blocks mouse Fam108B hydrolase in RBBP9 counter-screen; AID 1947; recombinant Fam108B, FP-Rh probe fluorescence polarization; hit rate 0.33% among 300,000; inhibition, % at 9.51 µM;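 active = inhibition above the screen mean inhibition plus 3 SD, computed separately per campaign, cut at about 18% in these data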;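 note: inhibitors lower polarization as less probe binds the enzyme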
Starred values were filed as active, the others as inactive; · = not tested or not shown.

SMILES | PME-1 primary | PAFAH1B3 FP inh | PAFAH2 inh | pPAFAH inh | PAFAH1B2 FP inh | Fam108B inh
Cc1ccc([C@H]2C(C(=O)O)=CC[C@@H](c3cccs3)N2S(=O)(=O)c2ccc(C)cc2)cc1 | · | 0.3 | 7.0 | -0.2 | 27.0* | ·
O=C(CSc1ccc(Cl)cc1)Nc1ccc(N2CCN(C(=O)c3ccco3)CC2)cc1 | 1.7 | 1.5 | 10.5 | 20.2 | 25.9* | -3.6
Cc1ccnc(SCc2cc(=O)c(OC(=O)c3ccc(S(=O)(=O)N(C)C)cc3)co2)n1 | -3.6 | 9.2 | -10.1 | 2.2 | -0.5 | -0.8
CCOc1ccc(-n2cc(-c3ccccc3)c3c(=S)nc[nH]c32)cc1 | 16.7 | 3.2 | 3.5 | 28.2* | 3.0 | -4.1
Nc1nc(Sc2ccc([N+](=O)[O-])c3nonc23)c2[nH]cnc2n1 | · | 37.6* | 29.7* | · | 11.8 | ·
Cc1ccc(C(=O)NCc2ccco2)cc1S(=O)(=O)N1CCOCC1 | -1.7 | 11.5 | -1.6 | -4.0 | 3.7 | 0.2
Nc1nc(C2CCCCC2)cs1 | 2.4 | 6.8 | -1.2 | -0.5 | 57.6* | -1.3
COC(=O)c1ccccc1NC(=O)CCCCCn1nnc2ccccc2c1=O | 0.6 | 7.8 | 5.5 | -1.0 | 5.8 | -5.8
O=C(COC(=O)c1ccc[nH]c1=O)NCCc1ccc(Cl)cc1Cl | 2.2 | 9.6 | 2.3 | 4.1 | 12.4 | 0.7
Cc1cc(C(=O)NNC(=O)Cc2ccc(Cl)cc2)c(C)o1 | -4.0 | 6.9 | 1.0 | 4.4 | 8.8 | 2.1
O=C(Nc1nnc(CCc2ccccc2)s1)c1cccc(F)c1 | -1.2 | 12.3 | 10.4 | -2.7 | 24.6* | -3.6
CC(=O)Nc1ccc(C23CC4CC(CC(C4)C2)C3)cc1 | -4.7 | -4.6 | 17.0 | 4.1 | 25.5* | -4.2
COc1ccc(Cn2c(SCC(=O)NCc3ccco3)nc3ccsc3c2=O)cc1 | -1.8 | -4.4 | 3.6 | -5.1 | 3.8 | -1.1
CC1CN(C(=O)c2ccc(CNS(=O)(=O)c3cccc(Cl)c3)cc2)CC(C)O1 (centres undefined) | · | 9.6 | -1.4 | · | 9.1 | ·
Fc1ccccc1NC(=S)N1CCN(Cc2ccccc2)CC1 | 4.8 | 4.4 | 1.1 | 32.3* | -0.1 | 4.3
COc1ccc(-c2[nH]ncc2CN2CCCC(C(=O)c3ccc(OC)cc3OC)C2)cc1 (centres undefined) | -1.7 | 1.9 | -0.6 | 5.2 | 2.6 | 0.9
CC1(C)N=C(c2ccccc2)C(c2ccccc2)=N1 | · | -3.0 | 3.3 | · | -0.5 | ·
Clc1ccc2c(c1)c1cc(Cl)ccc1n2CN1CCOCC1 | -0.1 | 5.5 | -5.2 | 27.4* | -0.8 | -5.5
Cc1ccc(Nc2nc(NCCO)c3ccccc3n2)cc1C | -86.0 | 2.4 | 4.1 | 8.5 | 3.6 | 8.7
CN1C(=O)/C(=C\c2ccccc2OCc2ccccc2)SC1=S | -2.5 | -2.6 | -2.0 | 2.1 | 7.8 | -1.2
C=CS(=O)(=O)N(Cc1ccc(Cl)c(Cl)c1)C[C@@H](O)CO | · | 11.5 | 3.5 | 14.8 | 5.8 | ·
CC1=NN(c2ccccc2)C(=O)/C1=C\C=C\c1ccccc1 | -0.1 | · | · | 7.0 | · | 5.6
Cc1cccc(NC(=O)CSc2nnc(-c3ccco3)c(-c3ccco3)n2)c1 | · | 10.0 | 24.8 | · | 7.1 | ·
CCOC(=O)C1CCN(C(=O)c2cc(S(=O)(=O)N3CCCCCC3)ccc2OC)CC1 | 8.9 | 1.9 | 6.4 | -1.2 | -0.6 | -2.9
COc1ccc(C(=O)Nc2ccc(NS(=O)(=O)c3ccccc3)cc2)cc1OC | -7.5 | 2.8 | 1.9 | 33.1* | 1.1 | -0.4
SMILES | PME-1 primary | PAFAH1B3 FP inh | PAFAH2 inh | pPAFAH inh | PAFAH1B2 FP inh | Fam108B inh
C=CCNC(=O)NC(=O)COC(=O)/C(C#N)=C/c1cc(C)n(CCC(C)C)c1C | 0.2 | 10.6 | 0.1 | 0.9 | -1.1 | 1.1
O=C(C[C@@H]1C/C=C\C[C@@H](Cc2ccc(F)cc2)C(=O)OC[C@H]2CCCN2C1=O)N[C@H](CO)Cc1ccccc1 | · | 6.5 | 0.8 | -1.4 | 30.8* | ·
CC(C)(C)c1[nH]nc2c1C(Cc1ccccc1)C(C#N)=C(N)O2 (centres undefined) | 2.8 | 4.3 | 1.1 | -1.3 | 39.6* | -3.6
COc1ccc(Nc2ncnc3sc(-c4ccccc4)cc23)cc1 | 33.5* | 25.3 | -6.9 | 21.5 | 9.4 | 12.2
COc1ccc(/C(C)=C2/SC(=S)N(CCC(=O)O)C2=O)cc1 | 26.7* | 7.5 | 9.8 | 0.6 | 3.6 | -1.3
CCOc1ccc2oc(C(=O)OCC(=O)NC3CCCCC3)c(C)c2c1 | -7.6 | -1.5 | 61.4* | 25.8* | -4.2 | ·
Cc1noc(C)c1NC(=O)Nc1ccc2c(c1)CC(=O)N([C@@H](C)CO)C[C@@H](C)[C@@H](CN(C)C(=O)Nc1cccc3ccccc13)O2 | · | -0.1 | 8.1 | 2.4 | 9.8 | ·
CN1CCN(C(=O)c2ccc(CNS(=O)(=O)c3cccc(Cl)c3)cc2)CC1 | · | -1.4 | 1.5 | · | 3.0 | ·
CC(=O)Nc1ccc(-c2csc(Nc3ccccn3)n2)cc1 | 15.8 | 10.9 | 1.9 | 8.9 | 1.3 | -3.8
CC(C)Cc1csc(NC(=O)c2ccc(Cl)cc2)c1C(=O)O | -18.5 | 5.2 | 42.4* | 11.1 | 4.7 | 3.8
Cc1ccc(NS(=O)(=O)c2ccc(NC(=O)c3ccccc3C(=O)O)cc2)cc1C | 0.0 | · | · | 25.7* | · | -2.5
COc1ccc(C2c3ccc(O)cc3Oc3ncn(Cc4ccccc4)c(=N)c32)cc1OC (centres undefined) | -0.5 | 32.4* | 46.2* | -3.9 | 32.0* | -1.4
CCOc1ccc(S(=O)(=O)Nc2ccc(C(=O)NCC(c3ccco3)N(C)C)cc2)cc1 (centres undefined) | 5.6 | 1.6 | 0.7 | 12.7 | 4.9 | 1.1
CC(NC(=O)COC(=O)c1cc(NS(=O)(=O)c2ccc(Cl)c([N+](=O)[O-])c2)ccc1O)C1CC2CCC1C2 (centres undefined) | 20.9 | 4.3 | 25.0 | 28.5* | 21.6 | 2.0
Oc1cccc(O)c1O | -0.2 | · | · | 95.6* | · | -9.0
O=C(c1ccccc1)N1CCN(C(=O)c2nn3c(C(F)(F)F)cc(-c4ccco4)nc3c2Br)CC1 | -2.5 | 9.5 | 12.5 | 34.3* | 3.5 | 1.9
Cn1cccc1C(=O)OCC(=O)Nc1cc(C(C)(C)C)nn1-c1ccccc1 | 0.6 | -1.4 | -0.4 | 28.7* | 0.1 | -4.2
COC(=O)C1Cc2ccccc2CN1S(=O)(=O)c1ccc(F)cc1 (centres undefined) | -4.1 | 2.4 | 4.8 | 2.7 | 10.8 | -1.1
COCc1ccc(-c2c(-c3ccsc3)sc3ccccc23)cc1 | -3.7 | 12.0 | 2.9 | 24.8* | -0.6 | ·
O=C(COC(=O)C12CC3CC(CC(Br)(C3)C1)C2)Nc1cccc(S(=O)(=O)N2CCOCC2)c1 | · | 1.9 | 2.5 | 1.2 | 31.4* | ·
CCOC(=O)Cc1nn(Cc2nc(-c3ccc(C#N)cc3)cs2)c(=O)c2ccccc12 | 2.4 | 10.6 | 10.6 | -1.4 | 0.0 | -0.2
CN(Cc1ccc(Cl)c(Cl)c1)C(=O)c1ccccc1SCC(=O)N1CCCC1 | · | 5.4 | 3.4 | · | 3.1 | ·
O=C(COC(=O)c1ccccc1Br)NC1CCCCCCC1 | · | 14.4 | 86.5* | 32.0* | 12.3 | ·
Cc1ccc(-c2csc3ncnc(Nc4ccc(N5CCOCC5)cc4)c23)cc1 | 3.1 | 1.0 | 5.3 | 29.6* | 2.3 | 13.7
C#CCOCCOCCOCCNc1nc(OC)nc(N2CCN(C(=O)[C@H](CCC(=O)O)n3cc(C(N)CO)nn3)CC2)n1 (some centres undefined) | 3.5 | 6.9 | 2.3 | -4.8 | -1.3 | -3.0

Source: PubChem (The Scripps Research Institute Molecular Screening Center)
